# Bioassay records as filed in PubChem.
# In the library only some 1.9% were active in any assay of this set; here they are far more common.
# EP2 antag = EP2 receptor (human) inhibition. P43116. C6 glioma cells expressing human EP2, cAMP TR-FRET; cells stimulated with saturating PGE2. inhibition, % at 25 µM. 260,000 tested, 0.52% active. AID 1422;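 active = percent inhibition above 40 after rounding to a whole number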;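 also: rat C6 glioma host cells with rolipram phosphodiesterase inhibitor present; the protocol text gives 20 µM as final concentration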
# Target sequence (P43116 whole entry, looked up): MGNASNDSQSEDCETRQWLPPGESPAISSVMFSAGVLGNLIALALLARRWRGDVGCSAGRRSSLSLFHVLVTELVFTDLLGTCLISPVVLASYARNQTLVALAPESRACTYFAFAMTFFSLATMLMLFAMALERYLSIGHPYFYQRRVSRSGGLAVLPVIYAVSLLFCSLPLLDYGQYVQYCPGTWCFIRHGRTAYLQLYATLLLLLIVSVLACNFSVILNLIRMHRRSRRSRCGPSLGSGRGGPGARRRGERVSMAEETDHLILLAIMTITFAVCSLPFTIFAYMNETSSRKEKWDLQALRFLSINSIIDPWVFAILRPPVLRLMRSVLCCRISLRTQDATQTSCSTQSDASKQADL
# EP2 mod = modulates human prostaglandin E2 receptor EP2 signaling | P43116 | EP2-expressing cells, cAMP HTRF FRET, PGE2 co-stimulation | induction, % at 25 µM | 260,000 tested, 0.83% active | AID 940;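 active = compounds whose cAMP rise, as percent of the full-agonist control response, exceeds 60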;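 also: rat C6 glioma line stably carrying human EP2 under a CMV promoter; the protocol text gives 20 µM as final concentration; 100% = response of wells given 1 µM PGE2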
# Furin inhibitor = human furin inhibition; P09958; purified furin, fluorogenic substrate cleavage; inhibition, % at 20 µM or 30 µM; 220,000 tested, 0.061% active; in the data active = inhibition above about 25%
# HMGR II inh = blocks class II HMG-CoA reductase of Enterococcus faecalis; purified E. faecalis HMGR, NADPH absorbance 340 nm kinetic; 190,000 tested, 0.41% active; inhibition, % at 10 µM;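 active = inhibition above a set limit, the median over all tested compounds plus 3 SD, cut at about 9.5% in these data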;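 also: enzyme runs in reverse so mevalonate oxidation gives rising NADPH absorbance; 0% = complete reaction with DMSO and 100% = background rate lacking mevalonate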
# m-calpain inh = blocks pig calpain II enzyme activity; purified calpain II, fluorogenic peptide substrate, 30 min; inhibition, % at 16 µM; 220,000 tested, 0.37% active;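 active = inhibition above about 50%, limit read from the data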
# EP2 confirm = EP2 receptor cAMP induction, counter-screens negative. calls only at 20 µM (by protocol). C6 glioma EP2 cells, cAMP HTRF induction; plus low (about EC15) PGE2 agonist. 1,300 tested, 47% active. shares compounds with EP2 mod;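 active = cAMP induction above 50% in the main assay while under 30% in all four parallel counter assays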;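 also: rat C6 glioma cells stably expressing human EP2 receptor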
# Numbers without * were called inactive; i = inactive; · = no result shown; + = active, no number.
SMILES,EP2 antag,EP2 mod,Furin inhibitor,HMGR II inh,m-calpain inh,EP2 confirm
O=C1CN(C(=O)CSc2nnc3ccccn23)c2ccccc2N1,7,15,-20,12*,5,·
COCCn1c(SCC(=O)NNC(=O)C(C)C)nnc1-c1ccco1,9,-4,·,·,·,·
COc1ccc(NC(=O)CSc2nnc(-c3ccncc3)n2C)cc1,10,11,-10,2,-23,·
O=[N+]([O-])c1ccccc1N/N=C/c1ccc2c(c1)OCO2,9,-4,-19,1,8,·
COC(=O)c1c(NC(NC(=O)C(C)C)C(Cl)(Cl)Cl)sc2c1CCCC2 (stereo not drawn),4,56,2,-3,16,i
CCCC(=O)N1CCC[C@H]1Cn1nc(-c2ccc(F)cc2)ccc1=O,·,-29,·,·,·,·
COc1ccc(C(=O)CSc2nnc(COc3ccc(C#N)cc3)n2-c2ccccc2)cc1,17,-14,-14,2,-31,·
COc1ccc(C2=NN(CC(=O)NC(C)C)C(=O)c3cc4sccc4n3C2)cc1,·,-38,·,·,·,·
CC(C)Cc1nc2sc3c(=O)[nH]cnc3c2c2c1CCC2,5,74*,-10,-2,-6,i
CC1CCN(CCCNC(=O)C2CCN(S(=O)(=O)N3CCCCC3)CC2)CC1,19,-15,-24,-1,0,·
Cc1ccccc1S(=O)(=O)c1c(C)cc(C)n(C(C)C)c1=O,3,71*,-21,5,4,+
O=C(c1ccco1)N(CC1CCCO1)c1nc(-c2ccccc2)cs1 (stereo not drawn),10,66*,-25,-7,-13,i
O=C1C(=O)c2ccccc2C(O)=C1C(C1=C(O)c2ccccc2C(=O)C1=O)c1ccc(Cl)cc1,37,23,·,·,·,·
Cc1ccc(C)n1-n1cnc2scc(-c3cccs3)c2c1=O,11,65*,-22,-2,-28,+
Cc1oncc1-c1csc(-c2ccccc2Cl)n1,7,69*,-16,0,22,+
CC(C)N(C(=O)c1ccccc1-c1ccccc1)C(C)C,18,63*,-25,-2,-5,·
Cc1ccc2cc(C#N)c(SCC(=O)OC3CCCCC3)nc2c1,8,31,·,·,·,·
O=C(Nc1ccccc1)c1nn(-c2cccc(C(F)(F)F)c2)ccc1=O,8,84*,-24,3,26,+
CC(C)CNC(=O)C(=O)NNC(=O)c1ccco1,9,57,-35,-1,-40,i
CCOP(=O)(OCC)c1nc(/C=C/c2ccccc2)oc1NCc1ccc(OC)cc1,11,31,-84,2,i,·
CC(=O)NC(c1cccc([N+](=O)[O-])c1)c1c(OC(C)=O)ccc2ccccc12 (stereo not drawn),11,12,-6,-2,-7,·
CCOC(=O)c1cc(CC)sc1NC(=O)c1cc(OC)c(OC)c(OC)c1,10,68*,-15,-6,-333,+
CCN1C(=O)/C(=C2/C=CC=CN2C)SC1=S,5,75*,5,1,5,i
Cc1ccc(N=Cc2cc(Cc3ccccc3Cl)cc([N+](=O)[O-])c2O)c(O)c1,10,68*,-13,1,-66,i
OC1(c2cccnc2)CCN(Cc2ccc(-c3ccc(F)cc3)cc2)CC1,9,-113,·,·,·,·
SMILES,EP2 antag,EP2 mod,Furin inhibitor,HMGR II inh,m-calpain inh,EP2 confirm
O=C(O)CCCCCN1C(=O)/C(=C\c2cn(-c3ccccc3)nc2-c2cccs2)SC1=S,4,53,-4,·,30,·
COc1ccc(C(=O)CSc2nnnn2C2CCCCC2)cc1,9,-22,·,·,·,·
CCOC1(OCC)C(c2ccc(N)cc2)C(C#N)(C#N)C1(OCC)OCC (stereo not drawn),7,76*,-12,1,12,+
COc1cccc2[nH]c3c(N4CCCC(C)C4)ncnc3c12 (stereo not drawn),6,94*,-1,8,-374,+
COc1cc(OC)cc(C(=O)NC(=S)Nc2ccc(S(=O)(=O)Nc3nccs3)cc2)c1,31,-131,·,·,·,·
Cc1nc2c3cc(F)ccc3n(Cc3ccccc3)c2s1,2,72*,-6,-2,25,+
Cc1cc(NC(=O)c2cc(S(N)(=O)=O)ccc2C)no1,13,-5,·,·,·,·
C#CCN1C(C)=C(C(=O)OC)C(c2cccc([N+](=O)[O-])c2)C(C(=O)OCC)=C1C (stereo not drawn),9,52,·,·,·,i
COC(=O)c1cc2occc2n1Cc1cccc(C)c1,3,76*,-9,-4,29,+
COCCNC(=O)CN(Cc1ccc2c(c1)OCO2)C(=O)CCC(=O)Nc1cc(C)on1,10,-15,·,·,·,·
